Measurements taken from the OligoGym collection.

What follows are sequences tested against CLDN23 (assay: pooled miR-30 sensor sort-seq; sequence = guide strand). Conditions: shRNA.
Note: reference of the scale not given here.

Question: How did the sensor-assay potency score (higher = more potent) turn out when TTGAGCAGGAGCCCGCAGGGCG was run?
Answer: -1.37

Question: ATGGTGCTGACGCTGCTGCGGC was tested. Which sensor-assay potency score (higher = more potent) did it give?
Answer: -1.77

Question: With TTGGATGGTGCTGACGCTGCTG as the sequence, how does the sensor-assay potency score (higher = more potent) read?
Answer: -0.0148

Question: Which sensor-assay potency score (higher = more potent) does the source give for AAGTTGGGCTCGTCCTGCCAGC here?
Answer: -1.5

Question: With TTGGGCTCGTCCTGCCAGCAGC as the sequence, how does the sensor-assay potency score (higher = more potent) read?
Answer: -1.78

Question: TTGGTGTAGGCCTTGGGCCGCG was tested. Which sensor-assay potency score (higher = more potent) did it give?
Answer: -1.14

Question: For TACAACTCCACGTCCACTGGCT, which sensor-assay potency score (higher = more potent) is on record?
Answer: 0.00465

Question: With TGGATGGTGCTGACGCTGCTGC as the sequence, how does the sensor-assay potency score (higher = more potent) read?
Answer: -1.17

Question: How did the sensor-assay potency score (higher = more potent) turn out when TGGCCGTCGCTGTAGTACTTGA was run?
Answer: -1.77

Question: Which sensor-assay potency score (higher = more potent) does the source give for TCGCTGTAGTACTTGATGGCGG here?
Answer: -1.12

Question: How did the sensor-assay potency score (higher = more potent) turn out when TGTAGCTGACCTGCACCGTGAC was run?
Answer: -0.702

Question: How did the sensor-assay potency score (higher = more potent) turn out when TAGTACTTGATGGCGGGCGCCA was run?
Answer: -1.32

These sequences were tested against CLDN6 in the same assay as above. Conditions: shRNA.

Question: TAGAAGTCCCGGATGATGGCAT was tested. Which sensor-assay potency score (higher = more potent) did it give?
Answer: 0.0775

Question: TAGACCAGCAAGCCGAACAGGG was tested. Which sensor-assay potency score (higher = more potent) did it give?
Answer: -0.8

Question: With TTCTCCTCCACACAGGTGGTAC as the sequence, how does the sensor-assay potency score (higher = more potent) read?
Answer: -1.81

Question: For ACAAAGACAATCCCAGAGGTGA, which sensor-assay potency score (higher = more potent) is on record?
Answer: -0.71

Question: ATGACAAAGACAATCCCAGAGG was tested. Which sensor-assay potency score (higher = more potent) did it give?
Answer: -1.76

Question: Which sensor-assay potency score (higher = more potent) does the source give for AATCCCAGAGGTGAGCACCAGG here?
Answer: -1.46

Question: For TAGCGGGCCATGTAATGGCTGG, which sensor-assay potency score (higher = more potent) is on record?
Answer: -1.06

Question: Which sensor-assay potency score (higher = more potent) does the source give for TTTGATAAAAATGTGAGTGTAA here?
Answer: 0.357

Question: For TTTGTTAACAGATCATTTGTTT, which sensor-assay potency score (higher = more potent) is on record?
Answer: 0.0812

Question: For TCCACACAGGTGGTACACTTGG, which sensor-assay potency score (higher = more potent) is on record?
Answer: -1.58

Question: How did the sensor-assay potency score (higher = more potent) turn out when ATTAGCGTCAGGACCCCTGAGA was run?
Answer: -0.855

Question: Which sensor-assay potency score (higher = more potent) does the source give for TTGGGCCTCAGCCACCAGGGGG here?
Answer: -1.51
